Experimental data reported in PubChem BioAssay (NCATS).
Records with an inconclusive call do not appear. A call without a number means that no potency is given here. Activity calls are given as the source filed them. The call rests on the fitted dose curve; in most records, active means well fitted inhibition curve with a large enough effect; inconclusive means small, poorly fitted or top-dose-only effect; inactive means flat fitted curve, though single readings scatter.

System: not listed separately
Assay: qHTS profiling for inhibitors of Plasmodium falciparum proliferation (AID 504749); further: nearly all actives have a fitted effect of over 60% in size
Settings: P. falciparum in erythrocytes, SYBR Green DNA, 72 h; at 28.7 µM (top of the series); parasite line A
Procedure, shortened: (§1)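 P. falciparum-infected erythrocytes (0.3% parasitemia, 2.5% hematocrit final) were exposed to compounds for 72 h at 37 C in 5% CO2, then lysed with SYBR Green buffer overnight at room temperature; parasite DNA fluorescence was normalized to artemisinin and DMSO controls.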

With C[N+](C)(C)CC(O)CC(=O)O (stereo not given) as the molecule, how does the activity, negative = inhibition read?
The activity, negative = inhibition was 14.7% (inactive).

With CN1CCCC[C@@H]1CCN1c2ccccc2Sc2ccc(S(C)=O)cc21 (stereo not given in full) as the molecule, how does the activity, negative = inhibition read?
The activity, negative = inhibition was 1.72% (inactive).

For O=C(Cc1cccs1)NC1C(=O)N2C(C(=O)[O-])=C(C[n+]3ccccc3)CSC12 (stereo not given), which activity, negative = inhibition is on record?
The activity, negative = inhibition was 4.33% (inactive).

Same assay, conditions: P. falciparum in erythrocytes, SYBR Green DNA, 72 h; at 28.7 µM (top of the series); parasite line B

Which activity, negative = inhibition does the source give for C[N+](C)(C)CC(O)CC(=O)O (stereo not given) here?
Its activity, negative = inhibition is 11.5% (inactive).

Which activity, negative = inhibition does the source give for CN1CCCC[C@@H]1CCN1c2ccccc2Sc2ccc(S(C)=O)cc21 (stereo not given in full) here?
Its activity, negative = inhibition is 1.85% (inactive).

Which activity, negative = inhibition does the source give for O=C(Cc1cccs1)NC1C(=O)N2C(C(=O)[O-])=C(C[n+]3ccccc3)CSC12 (stereo not given) here?
Its activity, negative = inhibition is -24.5% (inactive).

System: 3D7
Assay: as above
Settings: P. falciparum in erythrocytes, SYBR Green DNA, 72 h; series mostly up to 12.8 µM
Procedure, shortened: as §1

For C[N+](C)(C)CC(O)CC(=O)O (stereo not given), which Potency is on record?
The Potency was “inactive”.

For CN1CCCC[C@@H]1CCN1c2ccccc2Sc2ccc(S(C)=O)cc21 (stereo not given in full), which Potency is on record?
Its Potency is “inactive”.

With O=C(Cc1cccs1)NC1C(=O)N2C(C(=O)[O-])=C(C[n+]3ccccc3)CSC12 (stereo not given) as the molecule, how does the Potency read?
Its Potency is “inactive”.

For CN(C)CC/C=C1\c2ccccc2CSc2ccccc21, which Potency is on record?
Its Potency is “inactive”.

For C[C@@H]1CCC[C@H](C)N1NC(=O)c1ccc(Cl)c(S(N)(=O)=O)c1, which Potency is on record?
The Potency was “inactive”.

Which Potency does the source give for CC(C)N1CCN(c2ccc(OC[C@@H]3CO[C@@](Cn4cncn4)(c4ccc(Cl)cc4Cl)O3)cc2)CC1 here?
Its Potency is “inactive”.

System: 7G8
Assay: as above
Settings: P. falciparum in erythrocytes, SYBR Green DNA, 72 h; series mostly up to 12.8 µM
Procedure, shortened: as §1

With C[N+](C)(C)CC(O)CC(=O)O (stereo not given) as the molecule, how does the Potency read?
The Potency was “inactive”.

For O=C(Cc1cccs1)NC1C(=O)N2C(C(=O)[O-])=C(C[n+]3ccccc3)CSC12 (stereo not given), which Potency is on record?
The Potency was “inactive”.

Which Potency does the source give for C[C@@H]1CCC[C@H](C)N1NC(=O)c1ccc(Cl)c(S(N)(=O)=O)c1 here?
Its Potency is “inactive”.

System: AA1029
Assay: as above
Settings: P. falciparum in erythrocytes, SYBR Green DNA, 72 h; series mostly up to 12.8 µM
Procedure, shortened: as §1

Which Potency does the source give for C[N+](C)(C)CC(O)CC(=O)O (stereo not given) here?
Its Potency is “inactive”.

Which Potency does the source give for CN1CCCC[C@@H]1CCN1c2ccccc2Sc2ccc(S(C)=O)cc21 (stereo not given in full) here?
Its Potency is “inactive”.

For O=C(Cc1cccs1)NC1C(=O)N2C(C(=O)[O-])=C(C[n+]3ccccc3)CSC12 (stereo not given), which Potency is on record?
The Potency was “inactive”.

With C[C@@H]1CCC[C@H](C)N1NC(=O)c1ccc(Cl)c(S(N)(=O)=O)c1 as the molecule, how does the Potency read?
Its Potency is “inactive”.

For CC(C)N1CCN(c2ccc(OC[C@@H]3CO[C@@](Cn4cncn4)(c4ccc(Cl)cc4Cl)O3)cc2)CC1, which Potency is on record?
Its Potency is “inactive”.

System: AS120
Assay: as above
Settings: P. falciparum in erythrocytes, SYBR Green DNA, 72 h; series mostly up to 28.7 µM
Procedure, shortened: as §1

For C[N+](C)(C)CC(O)CC(=O)O (stereo not given), which Potency is on record?
The Potency was “inactive”.

For CN1CCCC[C@@H]1CCN1c2ccccc2Sc2ccc(S(C)=O)cc21 (stereo not given in full), which Potency is on record?
Its Potency is “inactive”.

For O=C(Cc1cccs1)NC1C(=O)N2C(C(=O)[O-])=C(C[n+]3ccccc3)CSC12 (stereo not given), which Potency is on record?
The Potency was “inactive”.

Which Potency does the source give for C[C@@H]1CCC[C@H](C)N1NC(=O)c1ccc(Cl)c(S(N)(=O)=O)c1 here?
Its Potency is “inactive”.

For CC(C)N1CCN(c2ccc(OC[C@@H]3CO[C@@](Cn4cncn4)(c4ccc(Cl)cc4Cl)O3)cc2)CC1, which Potency is on record?
The Potency was “inactive”.
